Measured values as given in PubChem BioAssay (NCATS).
Records with an inconclusive call do not appear. Calls of active or inactive are those of the source. Unless noted, calls come from the whole dose curve; as a rule, active = well fitted curve in either direction with a large enough effect (not every such curve was filed as active); inconclusive = small, poorly fitted or top-dose-only effect, or another doubt; inactive = flat fitted curve, though single readings scatter.

Experiments:
[1] = molecular target: Lysosomal acid glucosylceramidase (Homo sapiens) (UniProt P04062); test: Glucocerebrosidase-p2 (AID 348; in the data active = potency below about 10 µM; note: potency is the fitted concentration of half-maximal effect); conditions: purified GBA, blue fluorogenic substrate, 40 min
Lysosomal acid glucosylceramidase (Homo sapiens), sequence (P04062 whole entry, looked up): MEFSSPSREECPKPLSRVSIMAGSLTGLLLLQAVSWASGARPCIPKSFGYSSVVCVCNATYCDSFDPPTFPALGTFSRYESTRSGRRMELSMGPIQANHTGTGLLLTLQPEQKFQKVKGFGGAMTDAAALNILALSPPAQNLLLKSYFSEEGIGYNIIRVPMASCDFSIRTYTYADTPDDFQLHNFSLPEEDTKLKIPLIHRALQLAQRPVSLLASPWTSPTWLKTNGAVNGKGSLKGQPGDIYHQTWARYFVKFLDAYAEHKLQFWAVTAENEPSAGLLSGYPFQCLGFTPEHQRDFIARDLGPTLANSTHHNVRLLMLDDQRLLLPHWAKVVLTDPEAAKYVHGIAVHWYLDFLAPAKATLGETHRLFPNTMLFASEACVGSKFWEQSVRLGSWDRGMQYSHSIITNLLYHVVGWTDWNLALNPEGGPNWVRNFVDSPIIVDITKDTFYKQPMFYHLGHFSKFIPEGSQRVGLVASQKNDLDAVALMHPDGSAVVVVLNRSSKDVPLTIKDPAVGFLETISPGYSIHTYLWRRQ
How it was run: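 Compounds titrated from 0.6 nM upwards against 0.2 nM enzyme in pH 5.9 citric acid/KH2PO4, taurocholate, tween-20; blue fluorogenic substrate 80 uM, 40 min room temperature, stopped and read Ex 365/Em 440 for AC50.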

[2] = AP1 Signaling Pathway (AID 357); conditions: ME-180 AP-1-bla reporter, EGF-induced, beta-lactamase ratio, 5 h; at 7.69 µM (top of the series) unless noted;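 note: ME-180 reporter cells stimulated with EGF at its EC50 level; % is set by controls: 0 for no effect and ±100 for the full control effect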
How it was run: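 AP-1-bla ME-180 cells, Opti-MEM + 0.5% dialyzed FBS, plated overnight 37 °C. Cpd titration + EC50 EGF, 5 h 37 °C. CCF4 2.5 h RT; ex 405, em 460/530 ratio → %activity, AC50.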

[3] = molecular target: Cytochrome P450 1A2 (Homo sapiens) (UniProt P05177); test: p450-cyp1a2 (AID 410; calls by dose curve; note: potency is the fitted concentration of half-maximal effect;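 for activity change, negative = inhibition: -100% = full effect of reference inhibitor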); conditions: recombinant CYP1A2, luciferin-ME demethylation, luminescence; series mostly up to 57 µM
Cytochrome P450 1A2 (Homo sapiens), sequence (P05177 whole entry, looked up): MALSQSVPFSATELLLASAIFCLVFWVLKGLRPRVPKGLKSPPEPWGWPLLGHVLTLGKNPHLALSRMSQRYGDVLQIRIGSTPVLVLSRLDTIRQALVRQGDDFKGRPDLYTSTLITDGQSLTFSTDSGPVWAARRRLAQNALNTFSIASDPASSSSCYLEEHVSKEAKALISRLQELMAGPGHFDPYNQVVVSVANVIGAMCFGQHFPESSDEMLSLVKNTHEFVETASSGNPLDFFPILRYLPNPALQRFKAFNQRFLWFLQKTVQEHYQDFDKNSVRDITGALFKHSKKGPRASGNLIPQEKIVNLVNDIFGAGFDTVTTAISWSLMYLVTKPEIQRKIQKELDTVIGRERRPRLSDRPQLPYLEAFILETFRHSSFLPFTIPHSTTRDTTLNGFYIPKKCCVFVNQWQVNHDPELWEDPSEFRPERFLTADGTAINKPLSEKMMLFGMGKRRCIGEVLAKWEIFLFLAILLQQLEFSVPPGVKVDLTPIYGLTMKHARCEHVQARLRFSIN
How it was run: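 Inhibition was calculated relative to 57 uM furafylline (full inhibition). The reaction used human CYP1A2 at 20nM with Luciferin-ME at its Km, 100uM, driven by an NADPH-regenerating system for 60 min at room temperature.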

[4] = NFAT Signaling Pathway (AID 444); conditions: Jurkat NFAT-bla M1, carbachol, beta-lactamase ratio, 5 h; at 7.69 µM (top of the series) unless noted;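 note: carbachol stimulus at about its EC50 of 1 µM final; % is set by controls: 0 for no effect and ±100 for the full control effect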
How it was run: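 Read-out: CCF4 FRET ratio (460 nm/530 nm) after 1 h RT dye loading, used for %activity and AC50 from titration series. Cells: Jurkat NFAT-β-lactamase/M1 line, treated with compound plus 1 uM carbachol for 5 h, 37 °C.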

[5] = Stat Signaling Pathway (AID 446); conditions: ME-180 SIE beta-lactamase reporter, IL-6 stimulated, 5 h; at 7.69 µM (top of the series) unless noted;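 note: ME-180 cervical cancer cells given 40 pM IL-6 alongside compound; SIE-controlled beta-lactamase reporter measured as 460/530 nm FRET emission ratio; % is set by controls: 0 for no effect and ±100 for the full control effect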
How it was run: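 Reporter line: ME-180 cervical carcinoma, SIE-beta-lactamase. Treatment: compound with 40 pM IL-6, 5 hrs, 37 C, in low-serum OPTI-MEM with 10 mM HEPES pH 7.3. Detection: 460/530 nm fluorescence.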

[6] = molecular target: Glucocorticoid receptor (Homo sapiens) (UniProt P04150); test: GR-EFC Redistribution (AID 451; calls by dose curve; note: potency is the fitted concentration of half-maximal effect); conditions: CHO-K1 GR-EFC translocation, beta-gal luminescence, 2 h
Glucocorticoid receptor (Homo sapiens), sequence (P04150 whole entry, looked up, the tested form may be a part): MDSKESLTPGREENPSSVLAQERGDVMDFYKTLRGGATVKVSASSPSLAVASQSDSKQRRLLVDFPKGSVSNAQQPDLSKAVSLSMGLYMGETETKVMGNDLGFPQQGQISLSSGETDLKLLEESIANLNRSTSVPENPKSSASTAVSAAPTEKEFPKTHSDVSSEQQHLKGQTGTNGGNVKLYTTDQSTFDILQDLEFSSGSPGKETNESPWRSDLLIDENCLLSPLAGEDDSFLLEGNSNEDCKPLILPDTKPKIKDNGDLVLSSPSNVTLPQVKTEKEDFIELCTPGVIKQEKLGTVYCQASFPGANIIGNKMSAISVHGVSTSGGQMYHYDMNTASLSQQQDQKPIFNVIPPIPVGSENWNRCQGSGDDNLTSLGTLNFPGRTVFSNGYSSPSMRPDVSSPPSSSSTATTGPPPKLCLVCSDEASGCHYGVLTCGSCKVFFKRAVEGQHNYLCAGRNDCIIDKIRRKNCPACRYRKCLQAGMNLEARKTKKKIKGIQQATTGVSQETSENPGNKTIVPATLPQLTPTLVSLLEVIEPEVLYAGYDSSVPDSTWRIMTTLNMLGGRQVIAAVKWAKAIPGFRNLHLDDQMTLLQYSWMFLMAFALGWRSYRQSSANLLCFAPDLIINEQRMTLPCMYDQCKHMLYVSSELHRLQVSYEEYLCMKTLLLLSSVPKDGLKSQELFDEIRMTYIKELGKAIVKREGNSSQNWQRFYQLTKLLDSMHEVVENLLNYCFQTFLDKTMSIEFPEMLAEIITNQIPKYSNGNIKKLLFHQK
How it was run: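 Translocation of GR-ED fusion to nuclear EA restores b-gal, read by luminescence after 1 h room-temperature detection. Engineered CHO-K1 biosensor cells, 1,000/well, exposed 2 h at 37 C to titrations up to 46 uM final.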

[7] = molecular target: Mitogen-activated protein kinase 10 (Mus musculus) (UniProt Q61831); test: JNK3 AlphaScreen Assay (AID 530); conditions: JNK3 lysate, c-Jun phosphorylation; series mostly up to 57.1 µM;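 note: kinase came from lysate of stimulated human HepG2 cells; signal reports phosphorylation of biotinylated GST-cJun 1-79 at Ser73 with 10 µM ATP; % is set by controls: 0 for no effect and ±100 for the full control effect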
How it was run: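 Room-temperature AlphaScreen kinase assay; pre-activated HepG2 lysate as JNK3 source, biotin-GST-cJun(1-79) substrate, 10 uM ATP, compound 15 min preincubation.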

[8] = molecular target: 3',5'-cyclic-AMP phosphodiesterase 4B (Homo sapiens) (UniProt Q07343); test: qHTS Assay for Inhibitors of PDE-IV (AID 607; active = well fitted activation curve with a large enough effect in the main read-out, with a control signal flat, not every such curve was filed as active; note: % of control where 0% means no effect); conditions: HEK293 ACTOne CNG channel cells, membrane potential fluorescence; series mostly up to 22.9 µM
3',5'-cyclic-AMP phosphodiesterase 4B (Homo sapiens), sequence (Q07343 whole entry, looked up): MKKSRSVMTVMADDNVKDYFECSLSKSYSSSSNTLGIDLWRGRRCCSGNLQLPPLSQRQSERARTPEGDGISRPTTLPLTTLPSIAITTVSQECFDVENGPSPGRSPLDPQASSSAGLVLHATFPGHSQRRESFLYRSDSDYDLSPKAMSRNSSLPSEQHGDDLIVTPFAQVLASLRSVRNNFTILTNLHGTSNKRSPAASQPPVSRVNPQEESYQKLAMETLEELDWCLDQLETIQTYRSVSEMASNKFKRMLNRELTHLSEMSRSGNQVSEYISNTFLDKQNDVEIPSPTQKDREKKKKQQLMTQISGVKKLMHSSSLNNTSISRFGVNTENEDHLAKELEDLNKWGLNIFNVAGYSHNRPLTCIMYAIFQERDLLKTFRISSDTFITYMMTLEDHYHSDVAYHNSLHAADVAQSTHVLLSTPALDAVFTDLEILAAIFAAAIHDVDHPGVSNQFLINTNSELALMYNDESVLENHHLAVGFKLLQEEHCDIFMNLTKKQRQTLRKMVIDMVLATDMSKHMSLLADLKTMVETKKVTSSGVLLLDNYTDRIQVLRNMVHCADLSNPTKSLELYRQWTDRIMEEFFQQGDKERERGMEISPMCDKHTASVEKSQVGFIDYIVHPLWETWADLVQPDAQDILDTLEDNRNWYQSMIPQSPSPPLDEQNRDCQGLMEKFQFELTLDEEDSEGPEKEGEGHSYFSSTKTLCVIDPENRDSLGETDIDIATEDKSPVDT
How it was run: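 Cell-based read-out of cAMP via a modified cyclic nucleotide-gated channel and membrane potential dye (535/590 nm) in HEK293 cells expressing PDE4 endogenously. Compounds tested up to 22.9 uM final; 100 uM RO 20-1724 reference.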

[9] = molecular target: Cytochrome P450 3A4 (Homo sapiens) (UniProt P08684); test: qHTS Assay for Inhibitors and Substrates of Cytochrome P450 3A4 (AID 884; active = well fitted curve in the direction sought with a large enough effect; an effect the other way counts as inactive or inconclusive; note: % is set by controls: 0 for no effect and ±100 for the full control effect; nearly all actives have a fitted effect of over 50% in size); conditions: recombinant CYP3A4, Luciferin-PPXE luminescence; series mostly up to 57.1 µM
Cytochrome P450 3A4 (Homo sapiens), sequence (P08684 whole entry, looked up): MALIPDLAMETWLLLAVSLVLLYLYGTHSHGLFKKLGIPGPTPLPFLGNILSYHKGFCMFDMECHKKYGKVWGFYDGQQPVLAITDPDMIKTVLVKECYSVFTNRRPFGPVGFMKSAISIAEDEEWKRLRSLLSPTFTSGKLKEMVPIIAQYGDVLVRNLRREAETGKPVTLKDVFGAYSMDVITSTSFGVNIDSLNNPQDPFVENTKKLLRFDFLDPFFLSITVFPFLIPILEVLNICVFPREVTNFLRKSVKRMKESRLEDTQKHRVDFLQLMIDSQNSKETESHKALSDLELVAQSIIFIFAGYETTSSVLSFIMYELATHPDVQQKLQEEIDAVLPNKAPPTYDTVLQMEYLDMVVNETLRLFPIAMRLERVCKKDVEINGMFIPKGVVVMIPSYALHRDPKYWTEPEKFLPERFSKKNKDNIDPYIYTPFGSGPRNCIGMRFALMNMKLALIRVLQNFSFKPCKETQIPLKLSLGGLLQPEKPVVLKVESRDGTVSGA
How it was run: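 20 nM human CYP3A4 with 25 uM Luciferin-PPXE (at KM) in 200 mM KPO4, preincubated 10 min with compound; NADPH regeneration started a 60 min RT reaction. Luciferin detected by luminescence, normalized to 57 uM ketoconazole as full inhibition.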

[10] = molecular target: Cytochrome P450 3A4 (Homo sapiens) (UniProt P08684); test: qHTS Assay for Activators of Cytochrome P450 3A4 (AID 885; active = well fitted curve in the direction sought with a large enough effect; an effect the other way counts as inactive or inconclusive; note: nearly all actives have a fitted effect of over 65% in size; note: potency is the fitted concentration of half-maximal effect); conditions: recombinant CYP3A4, Luciferin-PPXE luminescence, 60 min; series mostly up to 57.1 µM
How it was run: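 Signal was normalized against complete inhibition by 57 uM ketoconazole. The reaction used 20nM CYP3A4 with 25uM Luciferin-PPXE, 10-min compound preincubation and a 60-min NADPH-supported step at RT.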

[11] = Primary qHTS for small molecule stabilizers of the endoplasmic reticulum resident proteome: Secreted ER Calcium Modulated Protein (SERCaMP) assay (AID 1508630; active = well fitted curve in the direction sought with a large enough effect; an effect the other way counts as inactive or inconclusive; note: % is set by controls: 0 for no effect and ±100 for the full control effect); conditions: SH-SY5Y GLuc-SERCaMP (Gaussia luciferase released on ER calcium loss) secretion, thapsigargin, luminescence; series mostly up to 38.4 µM
How it was run: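 GLuc-SERCaMP-expressing SH-SY5Y cells, pretreated 16 h with compound, are challenged with thapsigargin to empty ER calcium stores; after 4 h, coelenterazine is added directly to the medium and luminescence is imaged.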

[12] = molecular target: Cytochrome P450 2C9 (Homo sapiens) (UniProt P11712); test: qHTS Assay for Inhibitors and Substrates of Cytochrome P450 2C9 (AID 883; active = well fitted curve in the direction sought with a large enough effect; an effect the other way counts as inactive or inconclusive; note: % is set by controls: 0 for no effect and ±100 for the full control effect; nearly all actives have a fitted effect of over 60% in size); conditions: recombinant CYP2C9, luciferin-H luminescence, 60 min; series mostly up to 57.1 µM
Cytochrome P450 2C9 (Homo sapiens), sequence (P11712 whole entry, looked up): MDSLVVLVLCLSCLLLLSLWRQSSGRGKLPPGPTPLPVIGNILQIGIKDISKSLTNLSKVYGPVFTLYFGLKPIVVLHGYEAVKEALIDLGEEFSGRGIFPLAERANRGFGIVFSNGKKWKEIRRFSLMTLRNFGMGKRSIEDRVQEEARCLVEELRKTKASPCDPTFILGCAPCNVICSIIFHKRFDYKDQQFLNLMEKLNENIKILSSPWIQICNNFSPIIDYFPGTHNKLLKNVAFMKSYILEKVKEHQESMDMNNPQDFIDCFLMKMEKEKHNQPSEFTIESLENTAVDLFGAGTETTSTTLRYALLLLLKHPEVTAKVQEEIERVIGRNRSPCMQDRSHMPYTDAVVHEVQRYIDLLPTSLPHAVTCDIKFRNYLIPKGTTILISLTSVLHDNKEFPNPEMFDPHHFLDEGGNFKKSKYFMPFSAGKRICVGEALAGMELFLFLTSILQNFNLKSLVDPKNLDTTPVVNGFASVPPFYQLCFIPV
How it was run: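 Luminescent read-out of deoxyluciferin hydroxylation, normalized to 57uM sulphaphenazole (AC100). Reaction: 10nM enzyme, 100uM Luciferin-H (equal to KM), 25mM KPO4, 10 min compound preincubation, then 60 min with NADPH regeneration, both at 37C.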

[13] = qHTS Assay for Identification of Small Molecule Agonists for Hypoxia Response Element Signaling Pathway (AID 914; active = well fitted activation curve with a large enough effect in the signal ratio, with a control signal flat, not every such curve was filed as active; the % refers to the signal ratio; note: % of control where 0% means no effect); conditions: ME-180 (cervical carcinoma) HRE-bla reporter, beta-lactamase ratio, CoCl2, 17 h; activation: hits give high values
How it was run: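 AC50 values come from titration-series %Activity, taken as the 460/530nm ratio of CCF4 fluorescence (excitation 405nm). CellSensor HRE-bla ME-180 cells were treated 17 hours at 37 C with compound plus an EC50 level of CoCl2.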

[14] = molecular target: Cytochrome P450 2D6 (Homo sapiens) (UniProt P10635); test: qHTS Assay for Inhibitors and Substrates of Cytochrome P450 2D6 (AID 891; active = well fitted curve in the direction sought with a large enough effect; an effect the other way counts as inactive or inconclusive;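 note: luciferin methyl ether substrate demethylated by CYP2D6 with NADPH regeneration; % is set by controls: 0 for no effect and ±100 for the full control effect; nearly all actives have a fitted effect of over 60% in size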); conditions: recombinant CYP2D6, luciferin-ME EGE luminescence; series mostly up to 57.1 µM
Cytochrome P450 2D6 (Homo sapiens), sequence (P10635 whole entry, looked up): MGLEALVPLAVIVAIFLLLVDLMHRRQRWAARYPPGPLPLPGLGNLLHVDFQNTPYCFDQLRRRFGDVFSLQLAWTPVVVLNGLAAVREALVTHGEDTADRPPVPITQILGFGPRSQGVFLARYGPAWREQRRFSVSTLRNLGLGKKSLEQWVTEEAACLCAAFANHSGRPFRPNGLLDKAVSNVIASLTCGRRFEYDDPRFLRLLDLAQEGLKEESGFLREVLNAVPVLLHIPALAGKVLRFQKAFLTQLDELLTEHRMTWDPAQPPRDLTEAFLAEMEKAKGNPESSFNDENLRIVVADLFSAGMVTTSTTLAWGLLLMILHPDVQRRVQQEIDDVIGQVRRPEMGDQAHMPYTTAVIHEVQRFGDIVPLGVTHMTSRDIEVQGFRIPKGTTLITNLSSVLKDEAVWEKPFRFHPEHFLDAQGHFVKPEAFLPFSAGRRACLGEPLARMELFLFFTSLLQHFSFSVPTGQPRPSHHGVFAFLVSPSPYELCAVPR
How it was run: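 Human CYP2D6 (5 nM) with 30 uM Luciferin-ME EGE (at Km) in 100 mM KPO4, compound preincubated 10 min, then NADPH regeneration system for 60 min at room temperature. Luciferin read by luminescence; normalized to 1.43 uM quinidine.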

[15] = molecular target: Cytochrome P450 2C19 (Homo sapiens) (UniProt P33261); test: qHTS Assay for Inhibitors and Substrates of Cytochrome P450 2C19 (AID 899; active = well fitted curve in the direction sought with a large enough effect; an effect the other way counts as inactive or inconclusive; note: % is set by controls: 0 for no effect and ±100 for the full control effect; nearly all actives have a fitted effect of over 60% in size); conditions: recombinant CYP2C19, luciferin-H EGE luminescence; series mostly up to 57.1 µM
Cytochrome P450 2C19 (Homo sapiens), sequence (P33261 whole entry, looked up): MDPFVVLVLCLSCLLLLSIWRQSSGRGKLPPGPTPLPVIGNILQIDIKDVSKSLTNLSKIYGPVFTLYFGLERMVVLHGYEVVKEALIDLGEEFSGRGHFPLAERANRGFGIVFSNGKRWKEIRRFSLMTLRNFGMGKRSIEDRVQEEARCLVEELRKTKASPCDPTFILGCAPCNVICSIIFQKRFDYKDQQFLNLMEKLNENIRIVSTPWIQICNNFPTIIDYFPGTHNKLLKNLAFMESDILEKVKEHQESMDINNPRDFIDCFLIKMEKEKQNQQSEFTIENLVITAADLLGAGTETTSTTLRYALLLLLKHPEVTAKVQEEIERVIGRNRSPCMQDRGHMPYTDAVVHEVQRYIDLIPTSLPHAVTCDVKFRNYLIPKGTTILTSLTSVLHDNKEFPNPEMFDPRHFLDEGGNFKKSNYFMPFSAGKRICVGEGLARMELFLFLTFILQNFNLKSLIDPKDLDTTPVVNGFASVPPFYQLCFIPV
How it was run: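 Luminescence readout of luciferin formed from 10uM Luciferin-H EGE (KM level) by 5 nM CYP2C19 in 50mM KPO4. 60 min NADPH-driven reaction at 37C after 10 min compound preincubation; data scaled to 57uM ketoconazole inhibition.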

COC(=O)N1CCC2(CC1)CCN(c1ncccn1)CC2
inactive: Potency [1] > 11.4 µM | activity change, negative = inhibition [2] 3.11% | Potency [3] | activity change, negative = inhibition [4] -23.4% | activity, negative = inhibition [5] -4.92% | Potency [6] > 46 µM | Potency [7] | Potency [8] | Potency [9] | outcome [11]
active: Potency [10] 15.8 µM

Cc1noc(C)c1C(=O)N1CCC[C@@]2(CCN(Cc3nccs3)C2)C1
inactive: Potency [1] > 11.4 µM | activity change, negative = inhibition [2] -0.7% | Potency [3] | activity change, negative = inhibition [4] 9.88% | activity, negative = inhibition [5] -7.79% | Potency [6] > 46 µM | Potency [7] | Potency [8] | Potency [10] | outcome [11]

COc1ccc(C(=O)N2CCC3(CCCN(c4ncccn4)C3)CC2)cc1
inactive: Potency [1] > 11.4 µM | activity change, negative = inhibition [2] 0.224% | activity change, negative = inhibition [4] 13.8% | activity, negative = inhibition [5] -4.23% | Potency [6] > 46 µM | Potency [7] | Potency [8] | Potency [10] | outcome [11]
active: Potency [3] 20 µM

CC(C)NC(=O)N1CCCC2(CCN(C(=O)c3cccn3C)CC2)C1
inactive: Potency [1] > 11.4 µM | activity change, negative = inhibition [2] 4.84% | Potency [3] | activity change, negative = inhibition [4] -17.7% | activity, negative = inhibition [5] 14.5% | Potency [6] > 46 µM | Potency [7] | Potency [8] | Potency [10] | outcome [11]

COc1ccc(NC(=O)N2CC[C@@]3(CCCN(C(=O)c4c(C)noc4C)C3)C2)cc1
inactive: Potency [1] > 11.4 µM | activity change, negative = inhibition [2] -9.74% | Potency [3] | activity change, negative = inhibition [4] -10.6% | activity, negative = inhibition [5] -10.2% | Potency [6] > 46 µM | Potency [7] | Potency [8] | Potency [12] | Potency [10] | activation [13] -0.633% | outcome [11]

Cc1noc(C)c1C(=O)N1CCC[C@@]2(CCN(Cc3ccc(C#N)cc3)C2)C1
inactive: Potency [1] > 11.4 µM | activity change, negative = inhibition [2] -6.54% | Potency [3] | activity change, negative = inhibition [4] 17.1% | activity, negative = inhibition [5] 6.11% | Potency [6] > 46 µM | Potency [7] | Potency [8] | Potency [12] | Potency [14] | Potency [15] | outcome [11]

O=C(Oc1ccccc1)N1CCC2(CC1)CN(c1ncccn1)C2
active: Potency [3] 25.1 µM | Potency [10] 15.8 µM
inactive: Potency [1] > 11.4 µM | activity change, negative = inhibition [2] -11.2% | activity change, negative = inhibition [4] -7.82% | activity, negative = inhibition [5] -0.184% | Potency [6] > 46 µM | Potency [7] | Potency [8] | Potency [9] | outcome [11]
